Bioassay records deposited in PubChem BioAssay by National Center for Advancing Translational Sciences (NCATS).
Most compounds without a hit are left out; they make up all but 21% or so of the library.
Pf growth 48h = P. falciparum growth inhibition at 48 hours (one generation); P. falciparum luciferase growth in erythrocytes, 48 h; Potency, µM (series often up to 28.7 µM), usual class: inhibitors; hit rate 5.9% among 310,000; AID 504832
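Luminescence readout; reporter = integrated firefly luciferase in P. falciparum. RBC culture at 2% hematocrit, 0.1% parasitemia final, 37 C/5% CO2; decreased signal taken as growth inhibition.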
Cycloheximide cs = counter-screen for Shiga toxin inhibitors: cycloheximide protein synthesis inhibition; cell reporter, cycloheximide protein synthesis inhibition counterscreen; max response, %; hit rate 12% among 300,000; in the data active = max response mostly above about 13%, no sharp cut-off; inactive = mostly below about 14%; note: read at 38.3 µM for the half of the compounds with a filed dose
HCMV antiviral = inhibitors of human cytomegalovirus; HFF cells, HCMV-luciferase reporter, 72 h; stronger effect = lower value; activity change, negative = inhibition, % at 57.5 µM; hit rate 4.5% among 410,000; AID 1259415; in the data active = activity change below about -60%; inconclusive = no clear call, values can overlap the other calls; inactive = above about -39%
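Inhibition of viral replication was scored as loss of reporter luminescence in HFFs infected with HCMV-luciferase (MOI 1 PFU/cell) for 72 h; compounds tested at 2 doses, normalized to buffer and Salinomycin controls.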
HCV inhibitor = blocks hepatitis C virus | AID 651820 | Potency, µM (titrated, usually from 41.8 µM), actives largely listed as inhibitors | hit rate 3.4% among 340,000 | Huh7.5.1 HCVcc-Cre infection, luciferase reporter, 44 h
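1,000 cells/well; 4 h culture; + compound; + HCVcc-Cre (~0.5 moi); 44 h; luciferase substrate, RT 15 min; read 15 sec.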
Pf growth 96h = P. falciparum growth inhibition at 96 hour, primary screen for plastid delayed-death inhibitors. hit rate 6.9% among 320,000. P. falciparum luciferase reporter growth, 96 h. AID 504834. Potency, µM (top dose mostly 28.7 µM), hits mostly inhibitors
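Cell-based qHTS: luciferase-tagged P. falciparum in erythrocytes (2% hematocrit, 0.05% parasitemia final) incubated with compounds for 96 hours, 37 C, 5% CO2; luciferase detection reagent then added and luminescence measured.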
Shiga toxin inh = Shiga toxin inhibition; Vero cells, Shiga toxin protein synthesis inhibition reporter; inhibition, % at 38.7 µM; hit rate 9.2% among 290,000; in the data active = inhibition mostly above about 28%, no sharp cut-off; inactive = mostly below about 43%
Hits are given with their value; i = inactive; ? = inconclusive; nt = no result given; [ ] = another dose, or the depositor's remark. Unless noted, calls come from the whole dose curve; as a rule, active = well fitted inhibition curve with a large enough effect; inconclusive = small, poorly fitted or top-dose-only effect, or another doubt; inactive = no such curve, though single readings can be large or run the other way.

SMILES	Pf growth 48h	Cycloheximide cs	HCMV antiviral	HCV inhibitor	Pf growth 96h	Shiga toxin inh
CCN(CC)CCNC(=O)CCc1c(C)nc2c(c(C)nn2-c2ccc(C)cc2)c1C	?	i	-92.9	3.55µM	?	i
CCOC(=O)c1c(CSc2ccccc2)n(C)c2ccc(O)c(CN3CCN(C)CC3)c12	?	i	?	i	?	i
O=C(CCC(=O)N1CCSc2ccccc21)NCc1ccccc1Cl	nt	nt	-62	nt	nt	nt
COc1ccccc1C(CNC(=O)CNC(=O)c1ccccc1Cl)N1CCCC1 (configuration not stated)	i	nt	-101	i	i	nt
CCN(CC(=O)NCc1cccs1)C(=O)c1ccc(-c2cccc(C(F)(F)F)c2)o1	?	nt	i	?	9.3µM	nt
CC1CCN(C(=O)CN(c2ccc3c(c2)OCCO3)S(=O)(=O)c2ccccc2)CC1	?	35.7	i	i	i	53.8
COc1ccc(-c2noc(-c3ccccc3C(=O)Nc3cccnc3)n2)cc1OC	10.4µM	i	i	8.91µM	nt	i
Cn1c2c(c(O)c(-c3ccccc3)c1=O)C(=O)CC(C)(C)C2	?	i	i	i	?	i
Cn1ccnc1Sc1cc(NCCCO)c([N+](=O)[O-])c2nonc12	?	i	i	10µM	i	i
COc1cc(N)ccc1NC(=O)c1cc2ccccc2o1	i	42	i	i	?	64
CCN(CC)S(=O)(=O)c1ccc(N2CCOCC2)c(NC(=O)COc2ccc(OC)cc2)c1	?	nt	i	?	?	nt
COc1ccc(-n2nc(C(=O)NCC(=O)N3CC(C)CC(C)C3)c3ccccc3c2=O)cc1OC (configuration not stated)	5.86µM	i	i	i	1.65µM	i
CCC(CC)c1nnc(NC(=O)CN2C(=O)NC3(CCCC3)C2=O)s1	?	i	i	nt	i	i
Cc1ccccc1-c1noc(-c2ccc(N3CCN(c4ccccc4)CC3)c([N+](=O)[O-])c2)n1	nt	nt	i	nt	nt	nt
Cc1ccc(OC(=O)C2c3ccccc3Oc3ccccc32)cc1C	i	i	i	i	5.22µM	i
Cc1n[nH]c(C)c1S(=O)(=O)N1CCN(S(=O)(=O)c2cccc(F)c2)CC1	i	nt	i	i	i	nt
COc1ccccc1CNC(=O)COC(=O)c1ccc2c(=O)n3c(nc2c1)CCCCC3	i	nt	i	i	i	nt
CCOC(=O)/C(=N\Nc1ccccc1)c1csc(Nc2ccc(C)cc2)n1	nt	i	i	?	?	i
CCCNc1nc2ccccc2c(=O)[nH]1	i	i	i	i	?	i
COc1ccc(-n2c(=S)[nH]c3ccccc3c2=S)cc1	?	i	-64	i	i	i
CCOC(=O)c1sc(NC(=O)COc2ccccc2Cl)c(C(=O)OCC)c1C	nt	nt	i	nt	nt	nt
CC[N+]1(C)[C@@H]2CC[C@H]1CC(OC(=O)[C@H]1CCC(C(=O)OC3C[C@H]4CC[C@@H](C3)[N+]4(C)CC)(c3ccccc3)c3ccccc31)C2 (some centres not stated)	10µM	nt	-69	i	8.3µM	nt
CCCNC(=O)Cn1c(=O)oc2cc(S(=O)(=O)N3CCCC3)ccc21	i	i	i	i	i	i
Cc1cccc(CCNC(=O)c2ccc3c(c2)nc2n3CCOC2)c1	nt	nt	i	nt	nt	nt
COCCn1c(-c2ccccc2Cl)nc2c(c(=O)c3ccccc3n2C)c1=O	i	i	i	i	?	i
SMILES	Pf growth 48h	Cycloheximide cs	HCMV antiviral	HCV inhibitor	Pf growth 96h	Shiga toxin inh
COP(=O)(OC)SCn1c(=O)oc2cc(Cl)cnc21	nt	nt	i	nt	nt	nt
O=C(c1cnn2c(C(F)F)cc(-c3ccccc3)nc12)N1CCCCC1c1cccnc1 (configuration not stated)	1.7µM	i	i	i	?	i
CCN(CC(=O)Nc1cc(S(=O)(=O)N2CCCCC2)ccc1C)Cc1ccccc1	?	nt	i	?	12µM	nt
COc1ccc(-c2csc(Nc3ccc(C)cn3)n2)cc1	i	i	i	?	i	i
Cc1ccc(S(=O)(=O)/N=C(/Nc2ccc(O)c(C(=O)O)c2)c2ccccc2)cc1	i	nt	i	i	i	nt
Cc1ccc(N(C(=O)CNC(=O)c2ccco2)C(C(=O)NC2CCCCC2)c2cccnc2)cc1C (configuration not stated)	?	i	i	i	?	i
O=C1CSC(c2cn(-c3ccccc3)nc2-c2cccs2)N1CC1CCCO1 (configuration not stated)	11.7µM	i	i	?	8.28µM	i
COc1ccc(C(=O)COC(=O)[C@@H](NS(=O)(=O)c2ccccc2)C(C)C)cc1	nt	nt	i	i	nt	nt
CCC(=O)c1ccc(OCC(=O)Nc2ccc(N3CCOCC3)cc2N2CCOCC2)cc1	?	i	nt	i	2.9µM	i
COCCCNC(=O)CSC1=Nc2ccccc2C2=NC(Cc3c[nH]c4ccccc34)C(=O)N12 (configuration not stated)	i	i	i	i	5.2µM	i
Cc1ccc(-c2cc(Cc3ccc(F)cc3)c(=O)[nH]n2)cc1	i	20	i	i	i	i
CCc1ccccc1N(CC)C(=O)c1cc2c(s1)-c1ccccc1OC2	nt	nt	i	nt	nt	nt
NC(=O)CCCn1c(C(=O)c2ccc(Cl)cc2)c2ccc(C(F)(F)F)cc2[n+]1[O-]	?	nt	i	i	?	nt
COCCNC(=O)CCn1c(=O)c2cc(OC)c(OC)cc2n(CC(=O)Nc2ccccc2C)c1=O	nt	nt	i	nt	nt	nt
CC(C(=O)N(C)C1CCS(=O)(=O)C1)N1C(=O)/C(=C/c2cccs2)SC1=S (configuration not stated)	?	i	i	i	?	i
CCOC(=O)CC(=O)CSc1nc(C)cc(C)c1C#N	i	i	i	i	i	i
COc1ncccc1C(=O)NC1CCCc2c1cnn2-c1ccc(C)c(C)c1 (configuration not stated)	i	i	i	?	i	i
COc1ccc(-n2nc(C(=O)NCC(=O)N3CCCCCC3)c3ccccc3c2=O)cc1OC	i	24.3	i	i	2.94µM	i
COc1ccc(NC(=O)CSc2nnc(-c3ccccc3)n2N)cc1	i	i	i	i	i	i
CCCCCC(=O)Nc1ccc2ccccc2c1	i	50.0	i	i	i	60.5
COc1ccc([N+](=O)[O-])cc1/C=N/NC(=O)CNC(=O)c1cccc(F)c1	i	i	i	i	1.85µM	i
O=c1c2ccccc2[nH]c(=S)n1Cc1cccs1	i	i	-68	i	?	i
COCc1nnc(NC(=O)c2cc3ccccc3o2)s1	i	18	i	i	?	58
COC(=O)c1ccc(NC(=O)c2ccccc2)o1	i	38.3	i	i	i	80.6
CC(=N)c1c(O)c2ccccc2oc1=O	i	26	i	i	i	53
SMILES	Pf growth 48h	Cycloheximide cs	HCMV antiviral	HCV inhibitor	Pf growth 96h	Shiga toxin inh
CCOC(=O)c1ccc(N2CCCCC2)c(NS(=O)(=O)c2cccc(C(F)(F)F)c2)c1	10.4µM	i	-64.9	i	9.28µM	i
COc1ccc2c(c1)OC[C@H]1[C@H]2N2C(=O)c3cc(OC)ccc3NC(=O)[C@@]2(C)[C@H]1c1ccccc1	5.22µM	nt	i	?	6.57µM	nt
CC(C)n1cc(/C=N/Nc2ccc(C(=O)O)cc2)c2ccccc21	i	58	i	i	i	54
CC1(C(=O)NS(=O)(=O)Cc2cccc(Cl)c2)CCN1C(=O)c1ccc(C2CCCCC2)cc1 (configuration not stated)	nt	nt	i	nt	nt	nt
COc1ccc(-n2nc3c(N4CCCC(C(=O)NCc5ccc(C)cc5)C4)nnc(C)c3c2C)cc1 (configuration not stated)	nt	nt	-72	nt	nt	nt
CN(CCCN1CCCCC1)C(=O)CCc1nnc(C2CCCCC2)o1	i	i	i	i	i	i
COC(=O)c1cc(COC(=O)c2ccc(OC)c(S(=O)(=O)N3CCCC3)c2)oc1C	?	i	i	16µM	i	i
COc1ccc(-c2csc(N(CCCN(C)C)C(=O)c3ccccc3C)n2)cc1	i	i	-61	?	i	i
CC(NC(=O)N1CCOCC1)c1ccccc1 (configuration not stated)	i	i	i	i	i	i
